Data published in the OligoGym collection.

target: GPS1; test: pooled miR-30 sensor sort-seq; sequence = guide strand; conditions: shRNA
Further: reference of the scale not given here.

Row | Sequence | sensor-assay potency score (higher = more potent)
1 | TTGCTGTGTGAGTCCACACGGG | -0.414
2 | TTGTAGTTCTTCAGGTCTGTGT | -0.35
3 | TTGAAGGCTGCCGCCATCCTAT | -1.18
4 | AAGAACAACTTGAAGGAGCTGC | 0.981
5 | TACTGTTCCAGATCCAGGCTGG | 0.176
6 | TTGACATGGATCTGGTTGCGGA | -0.378
7 | TAGCACTTGAGGGCGTTGCTGA | -0.484
8 | AACAACTTGAAGGAGCTGCTGG | -0.415
9 | TCCAGCTCCAAGAACAACTTGA | -0.994
10 | TTCATCTCGTCCAGCATCTTGA | -0.805

target: GPT2; test: as above; conditions: shRNA

Row | Sequence | sensor-assay potency score (higher = more potent)
11 | TTCACCTTCTGCAGCACCGTTT | -0.638
12 | TTAGCATCTTCTGGGAAGCTGG | -0.879
13 | TTTCACCTTCTGCAGCACCGTT | -1.46
14 | TTGGTTAAACAGGTCTTCCGTC | 0.251
15 | TCATGCAGTAGAACATGTCTGG | 0.355
16 | TCTGTAACCACACTCGCCCATG | -1.08
17 | TACAGCACCTTCTTGAAGGAGT | -0.472
18 | TTGATCACCTCCATGTAGCCTC | 0.135
19 | TTGGCAGGAATGAAGATCCGAG | -0.485
20 | TAACAGATTCAGAGAACCCTGG | 0.0686
21 | TTCAGGATCGTAGAAATGCCGT | -0.741

target: GPX1; test: as above; conditions: shRNA

Row | Sequence | sensor-assay potency score (higher = more potent)
22 | TTTTCTATGAGTCACCGGGATT | -1.88
23 | ACATCGTTGCGACACACCGGAG | -1.77
24 | TTCAGAATCTCTTCGTTCTTGG | 0.596
25 | ATTCTCGATAAGTAGTACCTTG | -0.704
26 | TAGGTTTAGAGGAAACACCCTC | -0.561
27 | AATCTCTTCGTTCTTGGCGTTC | -1.08
28 | ATTCAGAATCTCTTCGTTCTTG | 0.126
29 | TTCGTTCTTGGCGTTCTCCTGA | 0.781
30 | AACATCGTTGCGACACACCGGA | -0.00294
31 | TTGGGGTCGGTCATAAGCGCGG | -1.09
32 | TTCATCTGGGTGTAGTCCCGGA | -0.32
33 | TTCCAGGCAACATCGTTGCGAC | -1

target: GPX2; test: as above; conditions: shRNA

Row | Sequence | sensor-assay potency score (higher = more potent)
34 | TTGAGCTGGGTGAAGTCCCGGG | -0.183
35 | TCACATTTTTGGACAAGGGTGA | 0.0993
36 | TATGAGGAACTTCTCAAAGTTC | -1.27
37 | TTGAAATCTACCTTCTCCCCAT | 0.588
38 | ATACTTGAGACTGTTCAGGATC | -0.893
39 | TTCCAGGCCACATCTGAGCGGC | -0.521
40 | TATTGGTCTCTTCTAGCAGAGT | -1.55
